Laboratory results: publication PMC4336329 (PLoS ONE, 2015)
The whole screen tested about 310,000 compounds, of which about 14,000 (4.5%) showed an effect of 50% or more. Effects have a minus sign here. This is one part of a sample in which strong results are shown more often than they occur.

molecular target: human ether-à-go-go-related gene (hERG) potassium channel (human, UniProt Q12809); test: primary screen, population patch clamp on CHO cells stably expressing hERG; higher = less effect of the substance
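Note: peak tail current of the secondary pulse compared with the same well before compound.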

Sequence of human ether-à-go-go-related gene (hERG) potassium channel (Q12809 whole entry, looked up): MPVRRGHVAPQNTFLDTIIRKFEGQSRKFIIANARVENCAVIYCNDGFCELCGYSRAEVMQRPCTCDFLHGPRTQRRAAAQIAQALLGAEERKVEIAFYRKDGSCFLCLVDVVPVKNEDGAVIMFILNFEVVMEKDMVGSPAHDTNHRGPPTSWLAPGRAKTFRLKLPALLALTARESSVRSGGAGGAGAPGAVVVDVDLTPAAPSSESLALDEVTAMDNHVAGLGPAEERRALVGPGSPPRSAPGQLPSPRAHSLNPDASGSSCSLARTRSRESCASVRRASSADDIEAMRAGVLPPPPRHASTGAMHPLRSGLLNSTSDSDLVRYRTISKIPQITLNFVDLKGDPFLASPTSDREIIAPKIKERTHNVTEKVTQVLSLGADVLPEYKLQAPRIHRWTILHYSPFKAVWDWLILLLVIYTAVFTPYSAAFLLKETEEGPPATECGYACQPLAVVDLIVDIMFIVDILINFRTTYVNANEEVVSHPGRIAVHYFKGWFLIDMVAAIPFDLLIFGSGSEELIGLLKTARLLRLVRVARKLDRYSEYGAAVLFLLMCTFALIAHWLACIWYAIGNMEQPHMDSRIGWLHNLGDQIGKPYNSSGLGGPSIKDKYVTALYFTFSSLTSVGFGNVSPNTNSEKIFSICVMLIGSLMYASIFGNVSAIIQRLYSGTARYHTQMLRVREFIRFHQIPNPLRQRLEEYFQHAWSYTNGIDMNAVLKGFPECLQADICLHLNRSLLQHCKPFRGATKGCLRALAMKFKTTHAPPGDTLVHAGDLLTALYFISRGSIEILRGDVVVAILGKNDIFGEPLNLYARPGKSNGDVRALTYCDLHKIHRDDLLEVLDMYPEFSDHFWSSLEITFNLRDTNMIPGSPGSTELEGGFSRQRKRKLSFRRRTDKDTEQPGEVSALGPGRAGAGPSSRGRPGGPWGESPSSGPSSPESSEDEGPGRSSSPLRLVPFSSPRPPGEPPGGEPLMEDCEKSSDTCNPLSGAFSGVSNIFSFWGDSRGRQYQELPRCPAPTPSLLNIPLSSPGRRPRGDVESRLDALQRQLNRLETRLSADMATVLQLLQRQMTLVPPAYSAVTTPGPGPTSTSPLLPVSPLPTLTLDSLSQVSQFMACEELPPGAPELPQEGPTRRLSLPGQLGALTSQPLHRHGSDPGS

| SMILES | hERG current change (%, negative = inhibition) at 10uM [%] |
| --- | --- |
| O=C(O)CN1C(=O)/C(=C\c2cc([N+](=O)[O-])ccc2OCc2ccccc2Cl)SC1=S | 29.4 |
| CCOc1nc(CC(C)C)c2c(c1C#N)CC(C)(C)OC2 | 1.14 |
| CC(C)CNC(=O)/C=C/C=C/CCCC/C=C/c1ccc2c(c1)OCO2 | 20.7 |
| Clc1ccccc1-c1nn2c(-c3ccncc3)nnc2s1 | -7.89 |
| O=C(c1ccc(Cl)c([N+](=O)[O-])c1)N1CCN(C(=O)c2ccco2)CC1 | -41.6 |
| CCC(=O)N1CCN(c2ccc(Cl)cc2NC(=O)c2ccc3c(c2)OCCO3)CC1 | -37.2 |
| CCOC(=O)Nc1ccc(S(=O)(=O)Nc2cc(C)on2)cc1 | 6.84 |
| COc1cc(C(=O)OCC(=O)N2CC(C)OC(C)C2)cc(OC)c1OC (centres unmarked) | 33 |
| COc1ccc([N+](=O)[O-])cc1NC(=O)C(C)OC(=O)c1ccccn1 (centres unmarked) | -7.61 |
| Cc1ccc(C)c(N2CCN(S(=O)(=O)c3ccc4c(c3)C(C)(C)C(=O)N4C)CC2)c1 | 3.88 |
| CCc1ccc(OCC(O)CN2CCN(c3ccccc3)CC2)cc1.Cl (centres unmarked) | -60.3 |
| COc1ccc2occ(C(=O)c3ccc(N)cc3)c2c1 | 2.02 |
| Cc1ccc(OCc2nnc(SCC(=O)Nc3sc(C)c(C)c3C#N)n2C)cc1 | 12.8 |
| CCn1c(SCC(=O)N/N=C/C=C/c2ccccc2[N+](=O)[O-])nnc1-c1ccccc1 | -36.6 |
| CCN(CC)S(=O)(=O)c1ccc(N2CCCC2)c(NC(=O)c2ccccc2OC)c1 | -65.7 |
| COc1ccc(OC)c(C2CC(c3ccc(NS(C)(=O)=O)cc3)=NN2C(=O)c2ccccc2)c1 (centres unmarked) | -67.2 |
| CCOC(=O)N1CCN(C(=O)C(CC(C)C)NS(=O)(=O)c2ccc(C)cc2)CC1 (centres unmarked) | -4.14 |
| COc1ccc(C2N(c3cc(Cl)ccc3OC)C(=O)C3CCCN32)cc1OC (centres unmarked) | -4.91 |
| CCOC(=O)C1(Cc2ccccc2)CCN(Cc2ccc(COC)o2)CC1 | -19.1 |
| COc1ccc(OC)c(S(=O)(=O)N(C)CC(=O)Nc2ccccc2OC)c1 | -20.2 |
| COc1ccc(/C=N/n2cnnc2SCc2ccccc2)cc1 | -2.99 |
| COc1nnc(-c2ccc(C)c(S(=O)(=O)NC(C)(C)CO)c2)c2ccccc12 | -15.9 |
| C=C1CC(C)OC(c2ccccc2OCC(O)CN2CCCCC2)C1 (centres unmarked) | -72.4 |

| SMILES | hERG current change (%, negative = inhibition) at 10uM [%] |
| --- | --- |
| CCCOc1ccc(CN(CCO)CCO)cc1C(=O)OC | 6.82 |
| CCCC(=O)NC(c1ccc(Cl)cc1Cl)c1ccc2cccnc2c1O (centres unmarked) | 0.094 |
| Cc1cc(NC(=O)CSc2nc(-c3cccs3)nc3ccccc23)no1 | 14.7 |
| CCOC(=O)C1=C(C)NC(=O)NC1c1cc(Br)c(O)c(OC)c1 (centres unmarked) | -2.71 |
| CN1CCC(=O)N([C@H](CO)c2ccccc2)CC1 | 3.76 |
| CC(=O)NCCCC(=O)NN1C(=S)N(Cc2ccccc2)C(=O)C1CC(=O)Nc1cccc(C)c1 (centres unmarked) | 8.8 |
| CCc1cccc(Nc2cc(C)nc3nc(C)nn23)c1 | -25.3 |
| CCOC(=O)C1CCN(S(=O)(=O)c2cccc(-c3cn4cc(C)ccc4n3)c2)CC1 | -3.7 |
| Cc1[nH]c2ccccc2c1C(=O)CN1CCSCC1 | 5.84 |
| Cc1cccc(C(=O)N2CCCC(N3CCN(c4cccc(Cl)c4)CC3)C2)n1 (centres unmarked) | -17.5 |
| OCC1(Cc2cccc(F)c2)CCN(Cc2cccc3nccnc23)CC1 | -59.8 |
| Cc1ccc(C(=O)N/C(=C\c2ccco2)C(=O)NCCN2CCOCC2)cc1 | -23.2 |
| Cc1ccc(OCC(O)Cn2c(=N)n(CCN3CCCCC3)c3ccccc32)cc1.Cl (centres unmarked) | -72.9 |
| CC1C(c2ccccc2)=NNc2nc3c(c(=O)n(C)c(=O)n3C)n21 (centres unmarked) | 3.99 |
| CCN(CC)C(=O)Cn1cc(C(=O)C(=O)N2CCN(c3ccccc3)CC2)c2ccccc21 | -0.908 |
| CC(=O)Nc1ccc(NC(=O)COc2ncnc3ccccc23)cc1 | -7.63 |
| Cc1ccccc1OCCCC(=O)Nc1ccc(Br)cc1 | 5.24 |
| Cc1nc2ccccc2c(=O)n1-c1ccc(F)cc1F | 3.52 |
| Cc1ccc(CN2CCCCC2C(=O)Nc2ccc(Oc3cccnc3)cc2)o1 (centres unmarked) | -19.4 |
| CN1CCN(C(CNC(=O)Nc2ccc(Cl)cc2)c2ccc(F)cc2)CC1 (centres unmarked) | -56.3 |
| CCC(C)NC(=O)COC(=O)c1cccnc1Nc1ccccc1F (centres unmarked) | 8.21 |
| CC(C)c1nc2c(s1)CCc1onc(-c3cccc([N+](=O)[O-])c3)c1-2 | 16.4 |
| OC(COc1cccc2ccccc12)CN1CCCC1 (centres unmarked) | -29.4 |

| SMILES | hERG current change (%, negative = inhibition) at 10uM [%] |
| --- | --- |
| CCCS(=O)(=O)N1CCCC(C(=O)N2CCC(Cc3ccccc3)CC2)C1 (centres unmarked) | -19.9 |
| CCc1c(C)nc2ncnn2c1N1CCC(C(=O)Nc2cccc(C(C)=O)c2)CC1 | -22.6 |
| CC(=O)c1ccc(N2CCN(S(=O)(=O)c3c(C(=O)N4CCCCC4)c(C)n(C)c3C)CC2)cc1 | -2.75 |
| NC(=O)c1ccc(Oc2ccc(C(N)=O)cc2)cc1 | 17.5 |
| C=C(C)C1Cc2nc(N)nc(C)c2C1 (centres unmarked) | 10.8 |
| Cc1ccc(C(=O)N2CCN(S(=O)(=O)c3ccc(C)c([N+](=O)[O-])c3)C2)cc1 | -42.7 |
| COC(=O)[C@@]1(Cc2ccc(OC)cc2)[C@H]2c3cc(C(=O)N4CCCC4)n(CCO)c3C[C@H]2CN1C(=O)c1ccccc1 | -34.9 |
| COc1ccc(-c2cc(=O)oc3cc(OCC(=O)NCc4ccccn4)ccc23)cc1 | -6.52 |
| COc1ccc(-c2c3c(=O)n(C)c(=O)n(C)c3cn2N2CCOCC2)cc1 | -52.3 |
| Cn1nc(C(=O)NNC(=O)CCc2ccccc2Cl)c2ccccc2c1=O | -53.9 |
| Cc1cccc(-c2oc3ccc(-c4ccc5c(c4)OCO5)cc3c2C(=O)OCc2ccc(O)cc2)c1 | 6.27 |
| CCOC(=O)N1CCC(NC(=O)CS(=O)(=O)Cc2nc(-c3ccc(OC)cc3)oc2C)CC1 | 13.3 |
| Cl.O=C(O)c1ccc(Nc2c3ccccc3nc3ccccc23)cc1 | -2.61 |
| O=C(CSc1nc2nn(-c3ccccc3)c(=O)c-2c2n1CCCCC2)Nc1ccc(F)cc1F | -63.2 |
| O=C(CN(Cc1ccc(F)cc1)C(=O)c1csnn1)NCc1ccc2c(c1)OCO2 | -64.5 |
| COc1cccc(C(=O)NC(=S)N2CCN(c3ccc(C(F)(F)F)cc3[N+](=O)[O-])CC2)c1 | 1.6 |
| COC(=O)c1ccccc1NC(=O)N1CSC[C@H]1C(=O)OC | 15.8 |
| O=C(CN1CCN(c2cccc(Cl)c2)CC1)Nc1ccc([N+](=O)[O-])cc1C(=O)Nc1ccccc1F | 14.4 |
| Cc1ccc2occ(/C=N/NC(=O)[C@@H](N)Cc3ccccc3)c(=O)c2c1.Cl | -22.5 |
| COc1ccc(N(C(=O)c2ccco2)C(C(=O)NC2CCCC2)c2cccs2)cc1OC (centres unmarked) | 1.89 |
| Cc1cc(=O)oc2cc(OCC(=O)N3CCN(c4ccc(F)cc4)CC3)ccc12 | -53 |
| O=C(Nc1ccc(O)c(C(=O)O)c1)c1ccc2c(c1)C(=O)N(CC1CCCO1)C2=O (centres unmarked) | 6.21 |
| COc1ccc(C)cc1Cn1nnc2ccccc21 | -4.34 |

| SMILES | hERG current change (%, negative = inhibition) at 10uM [%] |
| --- | --- |
| c1ccc(N2CCN(c3nnc(Cc4cccnc4)c4ccccc34)CC2)nc1 | -50.1 |
| CCOC(=O)c1sc(NC(=O)c2ccc(Cl)s2)cc1C | 3.03 |
| CCc1c(O)nc(SCC(=O)Nc2cc(C)on2)n(-c2ccccc2)c1=O | 3.39 |
| O=C(NC1CCCC1)c1ccc(CS(=O)(=O)Cc2ccccc2F)o1 | -7.89 |
| CN(C)S(=O)(=O)c1cccc(NC(=S)N(CCC#N)Cc2cccnc2)c1 | -7.37 |
| CCOCCCNC(=O)c1cccc(OC2CCN(S(C)(=O)=O)CC2)c1 | 12.6 |
| O=c1c2cc(N3CCOCC3)ccc2[nH]c(=S)n1CCCN1CCCCCC1 | -17 |
| COc1cccc(-n2c(CN3CCN(C)CC3)nc3ccc([N+](=O)[O-])cc3c2=O)c1 | -33.1 |
| CCOC(=O)c1cnn(-c2ccccc2)c1NC(=O)CN1CCOCC1 | 16.1 |
| Cc1cc(C)c(S(=O)(=O)c2ccccc2Cl)c(=O)[nH]1 | 10.7 |
| COc1ccc(OC)c(CC(=O)O)c1 | 10.8 |
| O=C(Nc1cccc(S(=O)(=O)N2CCOCC2)c1)c1cc([N+](=O)[O-])ccc1N1CCOCC1 | -15.2 |
| CCOc1ccc(C(=O)OCc2nnc(-c3cccs3)o2)cc1OC | -54.9 |
| COc1ccc(CNC(=O)c2c(C)cc(=O)oc2C)cc1 | -26.8 |
| CC1CC(C)CN(C(=O)c2ccncc2)C1 (centres unmarked) | 10.1 |
| CC1CCN(CC(O)COCCOc2ccc(Br)cc2)CC1.Cl (centres unmarked) | -64.3 |
| O=C(COc1ccc(Cl)cc1)N1CCN(C(=O)c2cccs2)CC1 | -74.5 |
| CCn1c(SCC(=O)Nc2ccc(C)cc2)nc2nc3c(cc2c1=O)COC(C)(C)C3 | -81.8 |
| CCc1ccc(-c2cc(C(=O)NCCCn3ccnc3)c3ccccc3n2)s1 | -73.6 |
| COc1cccc(C(=O)Nc2cccc(-c3nnc(-c4ccco4)o3)c2)c1 | -51.4 |
